# The list is not random: actives were taken first. Their share in the collection is about 4.5%.
# GAA850 FXN act – frataxin GAA850 promoter activation. HEK293 lucGAA850 FXN promoter luciferase reporter, 24 h; percent of 10 µM SAHA response. 360,000 compounds, 0.56% hits. activation, % at 6 µM. AID 540364;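 active means activation above the average of all compounds screened plus 3 SD, cutoff fixed separately per campaign, cut at about 7.5% in these data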;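 further: 0% = DMSO wells and 100% = 10 µM SAHA wells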
# ssDAF-12 act – activators of S. stercoralis DAF-12 nuclear receptor | HEK293 ssDAF-12/GRIP1 lit1-tk-luc reporter, luminescence; % of 3 µM dafachronic acid response | 370,000 compounds, 1% hits | AID 652126 | activation, % at 6.8 µM;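 active means activation above the mean over all tested compounds plus 3 SD, cut at about 0.9% in these data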;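 further: 0% = DMSO-only wells and 100% = 3 µM delta7-dafachronic acid wells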
# DAX1 inh-1 – blocks DAX1 repression of SF-1 activated StAR promoter. HEK293T StAR-luciferase reporter, SF-1/DAX-1 repression relief. inhibition, % at 6.8 µM. 370,000 compounds, 1.1% hits. AID 652010;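 active means inhibition above the mean over all tested compounds plus 3 SD, cut at about 3.6% in these data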;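 further: 0% = DAX-1 cells with DMSO and 100% = cells lacking DAX-1 with DMSO; higher inhibition means more luminescence from relief of DAX-1 repression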
# hgDAF12 agonist – agonists of H. glycines DAF-12 nuclear receptor; 370,000 compounds, 1.8% hits; activation, % at 6.8 µM; HEK293 GAL4-hgDAF12 UAS-luciferase reporter, agonist luminescence; normalized to butyrate control;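 active means activation above a cutoff set at the mean of all screened compounds plus 3 SD, cut at about 10% in these data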;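 further: 0% = DMSO wells and 100% = sodium butyrate wells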
# hcDAF12 agonist – activators of H. contortus DAF-12 nuclear receptor. HEK293 hcDAF-12 lit1-tk-luc reporter, luminescence; 0% DMSO, 100% Δ7-dafachronic acid. activation, % at 6.8 µM. 370,000 compounds, 1.4% hits. AID 652067;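 active means activation above the mean of all tested compounds plus 3 SD, cut at about 5.5% in these data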;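 further: 100% = response to 3 µM Δ7-dafachronic acid high control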
# DAX1 inh-2 – NR0B1 (DAX1) inhibition; P51843; HEK293 Gal4-DAX1 luciferase reporter, luminescence; inhibition, % at 6.75 µM; 340,000 compounds, 0.99% hits;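 active means inhibition above the mean over all tested compounds plus 3 SD, cut at about 4.2% in these data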;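 further: 0% = DAX1-transfected cells with DMSO and 100% = empty-vector control cells with DMSO; inhibition shows as a rise in luminescence from relieved DAX1 repression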
# Target sequence (P51843 207-470 limits assumed): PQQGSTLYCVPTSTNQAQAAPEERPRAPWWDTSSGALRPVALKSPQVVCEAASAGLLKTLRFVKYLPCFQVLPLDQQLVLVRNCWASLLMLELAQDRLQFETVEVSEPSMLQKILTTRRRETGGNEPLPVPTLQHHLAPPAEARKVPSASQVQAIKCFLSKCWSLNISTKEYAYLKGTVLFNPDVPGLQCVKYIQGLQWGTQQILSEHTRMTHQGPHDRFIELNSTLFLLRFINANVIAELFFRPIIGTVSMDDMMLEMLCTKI
# * = called active by the depositor; . = no result given.
SMILES,GAA850 FXN act,ssDAF-12 act,DAX1 inh-1,hgDAF12 agonist,hcDAF12 agonist,DAX1 inh-2
O=c1cc(-c2ccccc2)nc(/C=C/c2ccccc2)[nH]1,0,-1,0,3,0,5.6*
O=C(O)c1ccc(N/N=C/c2c[nH]c3ccccc23)cc1,-5,0,0,0,5.8*,-5
Cc1ccc(-c2cc(C(=O)Nc3c(C)n(C)n(-c4ccccc4)c3=O)[nH]n2)c(O)c1,-2,-2,0,-1,-2,2
O=c1cc(-c2ccc(O)cc2)oc2ccc(O)cc12,1,0,2,13*,2,0
CC(C)(C)OC(=O)N/N=C\c1ccc(OC(=O)c2ccco2)cc1,6,0,2,11*,6.2*,0
O=C(NC1CCCCCC1)c1ccc(CN2CCOCC2)cc1,6,0,1,8,3,4.6*
Cc1cc(C(=O)NNS(=O)(=O)c2cccc(Cl)c2)nn1C(C)(C)C,-1,-1,0,-1,-1,4.2*
CCOc1ccc(C(=O)Nc2nnn(CC)n2)cc1,2,0,1,12*,5,0
C(=N\N=C\c1ccccc1)/c1ccccc1,4,0,1,2,-1,5.0*
COc1cc(C(O)c2nc(-c3cccc(C(F)(F)F)c3)cs2)ccc1F (stereo unspecified),0,-1,0,-1,0,.
Cc1ccc(CN=C(N)Nc2nc(C)cc(C)n2)cc1,-5,-1,-2,0,1,-1
O=C(NN1C(=O)c2ccccc2NC1c1ccccn1)c1ccc([N+](=O)[O-])cc1 (stereo unspecified),2,1.0*,0,1,-2,-2
NC(=O)c1ccccc1Nc1nc(NCCO)nc(N2CCCC2)n1,0,-1,1,0,-1,4.4*
O=C(NC1CCCCN(Cc2cccc(F)c2)C1=O)c1ccc2ccccc2c1 (stereo unspecified),.,-1,0,2,-3,.
CCOC(=O)c1cc(-c2csc(Nc3ccccc3Cl)n2)on1,0,1.5*,1,0,3,4
CC(=O)Nc1ccc(NC(=O)C2CCCN2C(=O)Nc2ccc(F)c([N+](=O)[O-])c2)cc1 (stereo unspecified),-2,-2,1,3,0,4.9*
C#CCSc1ncc(-c2ccccc2)cn1,1,1.9*,1,13*,4,1
COc1ccccc1NC(=O)NNC(=O)c1ccncc1,0,-1,3.8*,0,4,-2
CCC(=O)Nc1ccc(N2CCCCC2)cc1,4,-1,1,3,0,-1
CCOC(=O)[C@]12CCCC3=C1N(CCC3)C(=O)[C@@H](CC(=O)NCCc1ccccc1OC)C2,.,-2,-1,-1,-3,.
N#C/C(=C/c1ccc(N2CCCCCC2)o1)c1ccc(F)cc1,3,.,.,.,.,-2
COc1ccc(CNC(=O)C2CC(C)=C(C)CC2C(=O)O)cc1OC (stereo unspecified),1,0,1,1,-1,4.5*
O=C(NCC(=O)N1CCCCCCC1)c1ccc(Cl)cc1,4,-1,0,12*,3,2
Cc1ccc2nc3c(cc(C(=O)NCc4ccccc4)c(=N)n3CCCn3ccnc3)c(=O)n2c1,-5,-1,0,0,-1,0
CCn1ncc(/C=N/NC(=O)c2ccc3c(c2)OCO3)c1C,-3,-1,-1,12*,0,0
SMILES,GAA850 FXN act,ssDAF-12 act,DAX1 inh-1,hgDAF12 agonist,hcDAF12 agonist,DAX1 inh-2
CCc1c(C(=O)NNC(=S)Nc2ccc(S(=O)(=O)Nc3ncccn3)cc2)csc1C,1,-1,4.0*,0,-1,0
COc1ccc2nc(-c3ccccn3)[nH]c2c1,4,0,2,12*,5,2
Cn1nc(C(=O)Nc2ccc(S(=O)(=O)N3CCCC3)cc2)ccc1=O,-3,-1,-1,1,3,0
COc1ccc2[nH]c(=O)c(CNc3ccccc3C)cc2c1,7,1.4*,1,7,3,2
O=C(Nc1ccc(N2CCCC2=O)cc1)c1cccc(F)c1,3,-1,1,11*,0,1
Cc1ccc(S(=O)(=O)NCC(=O)N2CCN(c3ccccn3)CC2)cc1C,.,-1,-1,2,1,.
COC(=O)c1cc2c(c3c4cc(OC)ccc4n(S(=O)(=O)c4ccc(OC)cc4)c13)C(=O)N(Cc1ccccc1OC)C2,.,-1,-1,0,-1,.
COc1ccc(CCNC/C=C/c2ccccc2)cc1,1,-2,0,0,2,1
Cc1ccc(NCCC(=O)c2ccc(Cl)cc2)cc1C,2,0,-1,1,1,0
Cc1csc(NC(=O)c2ccccc2[N+](=O)[O-])n1,-1,1,1,-2,-1,-1
COc1cccc(-c2nc(CS(=O)(=O)CC(=O)N3CCOCC3)c(C)o2)c1,2,-1,1,0,3,2
Cc1noc(C)c1NC(=O)Nc1ccc2c(c1)C(=O)N([C@H](C)CO)C[C@H](C)[C@@H](CN(C)S(=O)(=O)c1c(C)noc1C)O2,4,-1,0,2,0,0
O=C(NCC1CC1(Cl)Cl)Nc1ccc(Cl)c(Cl)c1 (stereo unspecified),6,0,0,11*,-1,1
CCOc1ccc(/C=N/OCC(=O)Nc2cc(C)on2)cc1,0,1.6*,0,-4,-2,0
O=c1cc(-c2ccccc2)oc2cccc(O)c12,2,0,1,4,-1,4.9*
COc1cccc(C(=O)c2cc3cc(Cl)ccc3[nH]2)c1,2,-1,1,6,2,3
O=C(N/N=C/c1cn(-c2ccccc2)nc1-c1ccc2c(c1)OCCO2)c1ccncc1,5,-1,1,10*,-1,0
COc1ccc(CCc2ccnc3ccccc23)cc1,1,-1,-2,0,-1,-1
CCC(NC(=O)c1cc(COc2ccc(F)cc2Cl)on1)c1ccncc1 (stereo unspecified),0,-1,-6,-2,-3,-1
COc1ccc2c(c1)CCc1c(C(=O)N3CCCCCC3)noc1-2,6,-1,3.8*,8,3,3
COc1ccc2[nH]cc(C=O)c2c1,-4,-1,0,-2,-2,1
Cc1ccc(-c2nc(=S)c3c(n2Cc2ccco2)CC(C)(C)OC3)cc1,7.6*,.,.,.,.,-2
CCC(C)Sc1nc2c([nH]c3ccccc32)c(=O)n1C (stereo unspecified),4,3.1*,0,4,4,1
COc1ccc(C(NC(=O)C2CCN(CCOc3ccc(Cl)cc3)CC2)c2cccs2)cc1 (stereo unspecified),1,0,0,-2,-1,.
Cc1cc(C(=O)N/N=C/c2ccccc2)c(C)o1,2,-2,0,1,1,2

# From PubChem BioAssay
